According to PubChem BioAssay AID1159580 (chemical genetic matrix, 2015):
In all, about 5,500 compounds went through this assay and about 2,000 (36%) were called active. Another 18% or so got no clear call; they are omitted. No stated cut-off is given here; in the data, active means normalized growth mostly below about 0.91 (no sharp cut-off); inconclusive means no clear call, values can overlap the other calls; inactive means mostly above about 0.92. Some of the results follow.

Test: chemical genetic growth profiling, strain panel (AID 1159580);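 further: tested at 20 µM; growth read once vehicle control cultures reached saturation at 30 °C; 1 = growth at the plate median or of vehicle wells; lower values mean less growth of the strain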
Settings: growth OD

Measured: normalized growth

CC(C)[C@@H]1CC[C@@H](C)CC1=O
inactive: S. cerevisiae deletion strains, locus YJR066W, strain TOR1, hits give low values 0.94 | S. cerevisiae deletion strains, locus YJR075W, strain HOC1, hits give low values 1.02 | S. cerevisiae deletion strains, locus YKL009W, strain mrt4, hits give low values 1.01 | S. cerevisiae deletion strains, locus YKL068W, hits give low values 1.02 | S. cerevisiae deletion strains, locus YKL085W, strain MDH1 (second series), hits give low values 0.999 | S. cerevisiae deletion strains, locus YKL085W, strain MDH1, hits give low values 0.999 | S. cerevisiae deletion strains, locus YKL160W, strain elf1, hits give low values 0.981 | S. cerevisiae deletion strains, locus YKR001C, strain vps1, hits give low values 0.991 | S. cerevisiae deletion strains, locus YKR026C, strain gcn3, hits give low values 0.984 | S. cerevisiae deletion strains, locus YKR091W, strain srl3, hits give low values 0.991 | S. cerevisiae deletion strains, locus YLL001W, strain dnm1, hits give low values 0.98 | S. cerevisiae deletion strains, locus YLL026W, hits give low values 0.985 | S. cerevisiae deletion strains, locus YLL041C, strain sdh2, hits give low values 0.991 | S. cerevisiae deletion strains, locus YLR027C, strain aat2, hits give low values 0.979 | S. cerevisiae deletion strains, locus YLR039C, strain RIC1, hits give low values 1.09 | S. cerevisiae deletion strains, locus YLR058C, strain SHM2, hits give low values 1.02 | S. cerevisiae deletion strains, locus YLR102C, strain apc9, hits give low values 0.997 | S. cerevisiae deletion strains, locus YLR113W, strain HOG1, hits give low values 0.967 | S. cerevisiae deletion strains, locus YLR221C, strain rsa3, hits give low values 1.01 | S. cerevisiae deletion strains, locus YLR258W, strain gsy2, hits give low values 0.996 | S. cerevisiae deletion strains, locus YLR262C, strain YPT6 (second series), hits give low values 0.979 | S. cerevisiae deletion strains, locus YLR262C, strain YPT6, hits give low values 1.14 | S. cerevisiae deletion strains, locus YLR268W, strain sec22, hits give low values 1.02 | S. cerevisiae deletion strains, locus YLR320W, strain mms22, hits give low values 1.01 | S. cerevisiae deletion strains, locus YLR330W, strain CHS5, hits give low values 1.01 | S. cerevisiae deletion strains, locus YLR342W, strain FKS1 (second series), hits give low values 1.03 | S. cerevisiae deletion strains, locus YLR342W, strain FKS1, hits give low values 0.995 | S. cerevisiae deletion strains, locus YLR357W, strain rsc2, hits give low values 0.998 | S. cerevisiae deletion strains, locus YLR370C, strain arc18, hits give low values 0.983 | S. cerevisiae deletion strains, locus YLR371W, strain rom2, hits give low values 1 | S. cerevisiae deletion strains, locus YLR384C, strain iki3, hits give low values 1.01 | S. cerevisiae deletion strains, locus YLR418C, strain cdc73, hits give low values 1.01 | S. cerevisiae deletion strains, locus YML016C, strain PPZ1, hits give low values 1.01 | S. cerevisiae deletion strains, locus YML032C, strain rad52, hits give low values 1.01 | S. cerevisiae deletion strains, locus YML120C, strain ndi1, hits give low values 0.982 | S. cerevisiae deletion strains, locus YML124C, strain tub3, hits give low values 0.999 | S. cerevisiae deletion strains, locus YMR058W, strain fet3, hits give low values 0.989 | S. cerevisiae deletion strains, locus YMR078C, strain ctf18, hits give low values 1 | S. cerevisiae deletion strains, locus YMR125W, strain sto1, hits give low values 0.965 | S. cerevisiae deletion strains, locus YMR129W, hits give low values 1 | S. cerevisiae deletion strains, locus YMR205C, strain PFK2, hits give low values 1 | S. cerevisiae deletion strains, locus YMR223W, strain ubp8, hits give low values 1 | S. cerevisiae deletion strains, locus YMR231W, strain pep5, hits give low values 1 | S. cerevisiae deletion strains, locus YMR263W, strain SAP30, hits give low values 1.02 | S. cerevisiae deletion strains, locus YMR307W, strain GAS1, hits give low values 1.02 | S. cerevisiae deletion strains, locus YNL067W, strain RPL9B, hits give low values 1.03 | S. cerevisiae deletion strains, locus YNL071W, strain lat1, hits give low values 0.991 | S. cerevisiae deletion strains, locus YNL128W, strain TEP1, hits give low values 1.02 | S. cerevisiae deletion strains, locus YNL153C, strain GIM3, hits give low values 1.03 | S. cerevisiae deletion strains, locus YNL183C, strain NPR1, hits give low values 0.935 | S. cerevisiae deletion strains, locus YNL209W, strain ssb2, hits give low values 1 | S. cerevisiae deletion strains, locus YNL233W, strain BNI4, hits give low values 1.04 | S. cerevisiae deletion strains, locus YNL248C, strain rpa49, hits give low values 0.997 | S. cerevisiae deletion strains, locus YNL250W, strain rad50, hits give low values 1 | S. cerevisiae deletion strains, locus YNL271C, strain bni1, hits give low values 1 | S. cerevisiae deletion strains, locus YNL298W, strain CLA4, hits give low values 0.999 | S. cerevisiae deletion strains, locus YNL307C, strain MCK1, hits give low values 1.01 | S. cerevisiae deletion strains, locus YNL322C, strain KRE1 (second series), hits give low values 0.995 | S. cerevisiae deletion strains, locus YNL322C, strain KRE1, hits give low values 1.01 | S. cerevisiae deletion strains, locus YNR049C, strain mso1, hits give low values 1 | S. cerevisiae deletion strains, locus YNR052C, strain pop2, hits give low values 0.991 | S. cerevisiae deletion strains, locus YOL006C, strain TOP1, hits give low values 1.06 | S. cerevisiae deletion strains, locus YOL012C, strain htz1 0.896 | S. cerevisiae deletion strains, locus YOL147C, strain pex11, hits give low values 1.01 | S. cerevisiae deletion strains, locus YOR001W, strain rrp6, hits give low values 1.01 | S. cerevisiae deletion strains, locus YOR061W, strain CKA2, hits give low values 1.01 | S. cerevisiae deletion strains, locus YOR069W, strain VPS5, hits give low values 0.999 | S. cerevisiae deletion strains, locus YOR070C, strain gyp1, hits give low values 0.996 | S. cerevisiae deletion strains, locus YOR080W, strain dia2, hits give low values 0.99 | S. cerevisiae deletion strains, locus YOR083W, strain WHI5, hits give low values 0.965 | S. cerevisiae deletion strains, locus YOR106W, strain vam3, hits give low values 0.98 | S. cerevisiae deletion strains, locus YOR136W, strain idh2, hits give low values 0.987 | S. cerevisiae deletion strains, locus YOR144C, strain elg1, hits give low values 1 | S. cerevisiae deletion strains, locus YOR184W, strain ser1, hits give low values 1.02 | S. cerevisiae deletion strains, locus YOR231W, strain MKK1, hits give low values 0.955 | S. cerevisiae deletion strains, locus YOR265W, strain rbl2, hits give low values 0.989 | S. cerevisiae deletion strains, locus YOR270C, strain vph1, hits give low values 1.01 | S. cerevisiae deletion strains, locus YOR290C, strain snf2, hits give low values 0.954 | S. cerevisiae deletion strains, locus YOR316C, strain cot1, hits give low values 1.01 | S. cerevisiae deletion strains, locus YPL051W, strain arl3, hits give low values 0.998 | S. cerevisiae deletion strains, locus YPL055C, strain LGE1, hits give low values 1.02 | S. cerevisiae deletion strains, locus YPL078C, strain atp4, hits give low values 0.969 | S. cerevisiae deletion strains, locus YPL106C, strain sse1, hits give low values 0.967 | S. cerevisiae deletion strains, locus YPL240C, strain hsp82, hits give low values 0.996 | S. cerevisiae deletion strains, locus YPL241C, strain CIN2, hits give low values 1.01 | S. cerevisiae deletion strains, locus YPL256C, strain CLN2, hits give low values 0.96 | S. cerevisiae deletion strains, locus YPR119W, strain clb2, hits give low values 1 | S. cerevisiae deletion strains, locus YPR141C, strain kar3, hits give low values 0.991 | S. cerevisiae deletion strains, locus YPR163C, strain tif3, hits give low values 1.01 | S. cerevisiae deletion strains, locus YPR167C, strain met16, hits give low values 0.992 | S. cerevisiae deletion strains, strain wtn01, hits give low values 0.992 | S. cerevisiae strains, strain wild type, hits give low values 1.01
